Measurements from PubChem BioAssay AID1347056 (Sanford-Burnham Center for Chemical Genomics, 2019).
Out of some 360,000 compounds screened, about 3,600 (1%) were called active.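 The calls were made as follows: active = compounds whose plate-normalised and pattern-corrected inhibition of the luciferase reporter signal at the single screening dose is 50% or more; inactive = the rest.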 The sample as a whole holds a higher share of actives than the screen did.

assay: inhibitors of TROY-driven NF-kB signaling, primary screen, Q293 LMP1-TROYcd cells, NF-kB luciferase, uHTS (AID 1347056); details: Q293 LMP1-TROYcd NF-kB luciferase reporter, 4 h; at 10 µM; hits give high values

inhibition, inactive:
CCOC(=O)N1CCN(C(=O)c2ccc3c(=O)n(CCc4ccc(OC)c(OC)c4)c(=O)[nH]c3c2)CC1 1.87%
Cc1noc(C)c1C(=O)NCC1COc2ccccc2O1 (stereo not given) 7.74%
Nc1nc(Br)c2ccccc2c1-c1ccc(F)cc1 14.8%
CN(C)/C=C/C(=O)c1cnc2sccn2c1=O 11.6%
CC12CCC(=O)C=C1CCC1C2C(O)CC2(C)C1CCC2(O)C(O)CO (stereo not given) 1.9%
CN1CCN(c2ccc(NC(=O)c3ccc4c(c3)OCCO4)cc2Cl)CC1 22.3%
c1ccc2c(C[n+]3csc4ccccc43)cccc2c1 13.4%
COc1ccc(NC(=O)CCCN2C(=O)C(c3ccccc3)Oc3cccnc32)cc1 (stereo not given) -2.33%
CSc1ncccc1C(=O)Nc1ccc2c(c1)OCO2 -13.6%
CC(C)(C)OC(=O)NCCCCCC(=O)N/N=C/c1coc2ccccc2c1=O -22.3%
CC(=O)c1cccc(NC(=O)C2CCN(C(=O)c3ccccc3Cl)CC2)c1 1.66%
CCCC(C)C(=O)NCc1ccncc1 (stereo not given) 8.22%
COc1ccc(/C(C)=N/N2CCOCC2)c(O)c1 6.68%
O=C(/C=C/c1ccc(Cl)cc1)N1CCN(c2ccccc2[N+](=O)[O-])CC1 9.62%
CCOC(=O)c1c(C)oc2cc(Br)c(OCC(N)=O)cc12 8.9%
CCN1CCN(C(=O)C2(NC(=O)Nc3cccc(F)c3)CCCCC2)CC1 7.69%
COc1ccccc1C(=O)NC(=S)Nc1ccc(N2CCOCC2)cc1 30.2%
COC(=O)c1cc(OC)c(OC)cc1NC(=O)CSc1ccc(C)cc1 21.1%
CCOc1ccc(NC(=O)C2CC(=O)N=C(N)S2)cc1 (stereo not given) 15.3%
N/C(=N\OC(=O)c1ccc([N+](=O)[O-])cc1)c1ccccn1 -41.5%
CCOC(=O)[C@]12CCC=C1N(Cc1ccco1)C(=O)[C@H](CC(=O)N1CCSCC1)C2 -1.7%
O=C(CCc1nc(-c2ccccc2)no1)Nc1cccc(C(=O)NC2CC2)c1 18.6%
C/C(CC(=O)N1CCN(C=O)CC1)=N\NC(=O)c1ccc(Br)cc1 -8.44%
CCc1ccccc1OCC(=O)Nc1ccc(C)c(S(=O)(=O)N2CCCCCC2)c1 3.2%
Cc1ccc2oc(=O)c3cnn(CC(=O)N4CCCCCC4)c3c2c1 6.16%
N#Cc1c(NC(=O)CCCN2C(=O)c3ccccc3C2=O)oc(-c2ccccc2)c1-c1ccccc1 -11.3%
CC1CCc2c(sc(NC(=O)c3ccc(Cn4cc(Br)cn4)o3)c2C(N)=O)C1 (stereo not given) -4.02%
c1ccc(CNc2ncnc3[nH]ncc23)cc1 12.9%
CCn1c(/C=C/c2ccc([N+](=O)[O-])o2)nc2ccccc2c1=O 1.09%
CCOc1cccc2cc(C(=O)OCC(=O)Nc3c(C)cccc3CC)c(=O)oc12 -77.6%
COc1ccc(OC)c(Nc2nc3ccccc3n3cnnc23)c1 -14.2%
CC(=O)c1ccc(NC(=O)C(C)N(C)CC(=O)Nc2ccccc2Cl)cc1 (stereo not given) 7.44%
C=CCN(CC=C)S(=O)(=O)c1ccc(C(=O)Nc2nc3c(s2)CCc2ccccc2-3)cc1 4.01%
C/C(=N\Nc1nc(Nc2ccccc2)nc(N2CCOCC2)n1)c1cccs1 -8.45%
COC(=O)c1ccccc1NC(=O)Cn1nc(C(F)(F)F)c2c1CCC2 -27%
COCCNC(=O)CN1C(=O)CSc2ncccc21 -20.5%
Cc1ccnc(NC(=O)CCNS(=O)(=O)c2ccc(C)c(C)c2)c1 29.5%
CCc1nc2ccc(C(=O)N3CCN(S(=O)(=O)CC)CC3)cn2c1N(C=O)CCC(C)C 0.5%
COc1cc([C@H](Cc2ccccc2)NC(C)=O)oc(=O)c1 -27%
CN(CCc1ccccn1)C(=O)c1ccc(OC2CCN(CCc3ccccc3)CC2)cc1 -24%
O=C(CN(c1ccc2c(c1)OCCO2)S(=O)(=O)c1ccccc1)Nc1ccc2c(c1)OCO2 -3.48%
Cn1cc(CNC(=O)c2ccc(OC3CCN(Cc4ccccn4)CC3)cc2)cn1 -10.1%
C/C(=N\NC(=O)c1ccc(NS(=O)(=O)c2cccs2)cc1)c1ccc2ccccc2c1 -29.3%
COc1ccc(S(=O)(=O)N2CCC(C(=O)OCC(=O)c3ccccc3)CC2)cc1[N+](=O)[O-] -4.41%
CN(c1ccccc1)S(=O)(=O)c1ccc(Cl)c(C(=O)OCC(N)=O)c1 -2.16%
O=C(C1CCC(=O)N(C2CC2)C1)N1CCN(c2ccc(Cl)cc2)CC1 (stereo not given) -7.66%
O=C(O)c1ccc(Cn2cnc3c(=S)nc[nH]c32)cc1 12.2%
S=C(NCCCc1cnc[nH]1)NCCCN(Cc1ccc(Cl)c(Cl)c1)c1ccc(Br)cn1 8.84%
Cc1ccc(OCCCC(=O)NC(C)c2ccccc2)c(C)c1 (stereo not given) -19.3%
Cc1ccccc1OCCC(=O)OCC(=O)NCCc1ccc(S(N)(=O)=O)cc1 0.01%
Cc1cc(C)c(NC(=O)CN2CCOCCOCCOCCOCC2)c(C)c1 3.84%
COc1cccc(OCc2cc(/C=N/NC(=O)c3nc(Cl)c(Cl)c(N)c3Cl)ccc2OC)c1 11.1%
Cc1ccc2nc(SCc3nnc(-c4ccccc4[N+](=O)[O-])o3)c(C#N)cc2c1 2.86%
CC(OC(=O)c1ccccc1NCCO)C(=O)Nc1ccnn1C(C)C (stereo not given) 4.88%
Cc1ccc(NC(=O)C2CCCN(S(=O)(=O)c3c(C)noc3C)C2)c(C)c1 (stereo not given) -7.46%
CC(Oc1ccccc1)C(=O)Nc1oc(-c2ccco2)c(-c2ccco2)c1C#N (stereo not given) 14.3%
CCCS(=O)(=O)N1CCC(C(=O)NCCc2ccc(OC)c(OC)c2)CC1 0.11%
O=C(COC(=O)c1ccc(Cl)nc1)NCc1ccc2c(c1)OCO2 -7.63%
O=C(c1ccc2c(c1)C(=O)N(Cc1ccncc1)C2=O)N1CCN(S(=O)(=O)c2ccc(OC(F)(F)F)cc2)CC1 0.85%
CCC(CC)C(=O)Nc1ccc(S(=O)(=O)Nc2nccs2)cc1 -15.5%
COc1ccc(CNC(=O)CN2C(=O)c3ccccc3S2(=O)=O)cc1 9.08%
O=C(O)CN1c2cccc3cccc(c23)S1(=O)=O 18%
Cc1ccc(S(=O)(=O)N(C)c2nc3ccccc3n3c(C(C)C)nnc23)cc1 6.76%
COc1ccc(CNS(=O)(=O)c2ccc(-c3cnc(C4CC4)o3)cc2)cc1 26%
CCc1cccc(CC)c1NC(=S)NCc1ccc2[nH]c(C)cc2c1 -11.8%
Cn1c(=O)c2c(nc(Br)n2CCSc2nc3ccccc3o2)n(C)c1=O -10.2%
Cc1ccc(-c2nc3ccc(Br)cn3c2Cc2ccccc2C(F)(F)F)cc1 -33.5%
CC(=NC1CCN(Cc2ccccc2)CC1)c1c(O)[nH]c(=O)[nH]c1=O 26.3%
Cc1csc(NC(=O)CSc2nc(=O)cc(N)n2-c2ccc(F)cc2)n1 -68.1%
CC(C)C[C@H]1CNC(=O)C(=O)N1C[C@H]1CCCN1C[C@H](Cc1ccc(O)cc1)N1C[C@H](CC(C)C)N(CC2CCCCCC2)C(=O)C1=O -20.6%
CC(=O)Nc1ccc(S(=O)(=O)N2CCC(N(C)CCC(C)C)CC2)cc1 15.7%
COc1ccc(CNc2nnnn2C)cc1 -13.4%
COc1ccc(N(CC(=O)NCc2ccc(F)cc2)C(=O)CCC(=O)Nc2nccs2)cc1 -6.88%

inhibition, active:
O=C(Nc1cc(Cl)ccc1N1CCOCC1)c1ccc(N2CCCC2=O)cc1 70.3%
COc1cccc(CNc2nc(NCc3cccs3)nc3ccsc23)c1 57.2%
Cc1cccc(-n2c(SCC(N)=O)nc3c(c2=O)C2(CCCCC2)Cc2ccccc2-3)c1 51%
O=C1c2ccccc2C(=O)N1CCC#Cc1ccc2cc(C3(O)CCCCC3)oc(=O)c2c1 64.8%
COc1ccc(-c2c(C)cc3oc(=O)cc(-c4ccccc4)c3c2C)cc1C=O 50.3%
COc1cc2cc(C(=O)N/N=C/c3cccc(OC)c3OC)[nH]c2cc1OC 69.2%
CN(c1ccc2nc3ccccc3c(=O)n2n1)C1CCCCC1 90.3%
Cc1nc2ccccc2c(=O)n1NC(=O)c1ccc(Cl)c([N+](=O)[O-])c1 73.3%
Cc1cc(C(=O)COC(=O)C2CC2)c(C)n1-c1ccc(F)cc1 90.5%
COc1ccc(Br)cc1/C=N/Nc1ccc(S(=O)(=O)Nc2ccccc2C(=O)O)cc1[N+](=O)[O-] 58%
N#Cc1ccc(C(=O)Nc2nc(-c3cccs3)c(C(=O)C(F)(F)F)s2)cc1 53.3%
CCN(CC)C(=O)c1sc2nc(-c3ccccc3)ccc2c1N 69.8%
Cc1ccc(CSc2nc(-c3ccccc3)c(C#N)c(=O)[nH]2)cc1 54%
Cc1ccc(-c2cn3cc(C)ccc3n2)cc1 86.4%
O=C(Nc1ccccc1)Nc1nnc(COc2ccccc2F)s1 53.5%
c1ccc(CSc2ncnc3c2sc2nc(N4CCOCC4)c4c(c23)CCCC4)cc1 60.3%
CCOC(=O)CN(C)S(=O)(=O)c1ccc(-c2cc(C(=O)OC)sc2C(F)(F)F)cc1 87.2%
